In the library only some 3.9% were active in any assay of this set; here they are far more common.
3CLpro inhibitor – SARS-CoV 3CLpro protease inhibition; P0C6X7; recombinant SARS-CoV 3CLpro, quenched FRET peptide cleavage; hit rate 0.14% among 290,000; inhibition, % at 6 µM; in the data active = inhibition above about 12%
BH1578 lux ind – quorum light induction in luxS cqsA deficient V. cholerae. activation, % at 18.7 µM. hit rate 0.16% among 350,000. V. cholerae BH1578 lux reporter, luminescence, 6 h. AID 588436; in the data active = activation mostly above about 9.7%, no sharp cut-off
PrPC surface inh – reduces human prion protein on the cell surface; cell surface PrPC, TR-FRET read-out; inhibition, % at 13.8 µM; hit rate 0.43% among 370,000; in the data active = inhibition above about 24%; also: 0% = median of the test wells and 100% = reference compound wells
GDH-TPI inh – GDH-TPI coupled enzyme inhibition counter-screen; hit rate 1.2% among 360,000; inhibition, % at 4.8 µM; GDH-TPI coupled enzyme counterscreen, NADH absorbance; in the data active = inhibition above about 30%;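 also: 0% = DMSO wells and 100% = wells lacking the enzyme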
FBA Mtb inh – Mtb fructose-bisphosphate aldolase inhibition. P9WQA3. purified M. tuberculosis FBA, fluorescence read-out. inhibition, % at 1 µM. hit rate 2.3% among 360,000; in the data active = inhibition above about 27%;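 also: 0% = vehicle and 100% = reference inhibitor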
Target sequence (P9WQA3 whole entry, looked up): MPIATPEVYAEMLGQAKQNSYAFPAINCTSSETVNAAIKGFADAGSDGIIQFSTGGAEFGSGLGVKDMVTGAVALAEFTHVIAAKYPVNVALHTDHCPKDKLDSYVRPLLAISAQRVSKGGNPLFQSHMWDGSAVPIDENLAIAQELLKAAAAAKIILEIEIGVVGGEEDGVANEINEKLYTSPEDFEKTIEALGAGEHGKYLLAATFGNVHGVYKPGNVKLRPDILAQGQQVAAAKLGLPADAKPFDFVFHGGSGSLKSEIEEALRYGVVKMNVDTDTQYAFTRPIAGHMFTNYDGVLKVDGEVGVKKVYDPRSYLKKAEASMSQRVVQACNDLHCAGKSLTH
PrPC confirm – cell surface PrPC inhibition, TR-FRET confirmation. shares compounds with PrPC surface inh. hit rate 65% among 1,500. inhibition, % at 13.8 µM. AID 743200. cell surface PrPC level; in the data active = inhibition above about 25%
LD9 cytotox – LD9 cell cytotoxicity, PrPc inhibitor counter-screen; shares compounds with PrPC surface inh; LD9 cells cytotoxicity, luminescence viability; inhibition, % at 13.8 µM; hit rate 29% among 1,500; in the data active = inhibition above about 9.5%
The depositor's hits bear a star; i = inactive; x = no result shown.

SMILES | 3CLpro inhibitor | BH1578 lux ind | PrPC surface inh | GDH-TPI inh | FBA Mtb inh | PrPC confirm | LD9 cytotox
Cn1c(=O)c([N+](=O)[O-])c(Cl)c2ccccc21 | -3.0 | -0.1 | 57.0* | 1.9 | 0.1 | 50.1* | 98.0*
COCCCNc1nc(N)c([N+](=O)[O-])c(NCc2ccccc2)n1 | -4.4 | -1.8 | 4.2 | 15.1 | -3.6 | x | x
Cc1ccc2nc(Cl)c(/C=N/Nc3nc(C)cc(C)n3)c(=O)n2c1 | -3.5 | -0.5 | -10.6 | 14.6 | 10.7 | x | x
Cc1ccccc1-c1cc2nc(C)c(C)c(=O)n2[nH]1 | -0.2 | 3.0 | 2.9 | -6.5 | 15.8 | x | x
CCOc1ccc(CN2CCN(Cc3[nH]c4ccccc4c3C)CC2CCO)cc1 (centres undefined) | 1.2 | x | -14.4 | 1.3 | -0.6 | x | x
O=C(NCCc1ccccn1)c1ccc(OC2CCN(CCc3ccccc3)CC2)cc1 | 0.6 | -0.4 | 44.7* | 0.0 | 0.3 | -0.7 | 6.5
COc1ccc(CNC(=O)CN2C(=O)C3CCCN3c3ncc(Cl)cc32)cc1 (centres undefined) | -1.9 | 3.6 | 26.1* | 19.4 | 0.6 | -10.1 | -4.2
c1ccc2c(c1)nc(N1CCOCC1)c1nncn12 | -2.6 | i | 103.7* | 1.6 | -1.6 | 2.4 | -2.6
CCOC(=O)c1c(/N=C/N(C)C)sc(/C=N/Nc2ccccc2)c1-c1ccccc1 | -5.4 | 0.1 | 53.7* | 10.6 | 7.6 | 39.8* | 0.1
Cc1cc2ccccc2n1CCNC(=O)c1cccs1 | 3.9 | -0.2 | 32.7* | 10.1 | 3.2 | 25.2* | -4.6
O=C(CN1C(=O)C2CCCCC2C1=O)NC1CCCc2ccccc21 (centres undefined) | x | -0.5 | -5.1 | 6.7 | 1.9 | x | x
O=C1NC(=O)C2C3C=CC(C12)C1C(=O)NC(=O)C31 (centres undefined) | x | x | -4.1 | x | x | x | x
Cc1ccc(S(=O)(=O)N2CCOCC2)cc1NC(=O)COc1ccccc1Cc1ccccc1 | x | i | 16.1 | -7.3 | -2.4 | x | x
CC(C)c1nc(SCC(=O)Nc2ccc(N(C)C)cc2)c2ccccc2n1 | -4.1 | 0.9 | 79.0* | -0.9 | -3.1 | 93.3* | -5.1
CCOc1ccc(C(=O)N/N=C/c2cccc3cccnc23)cc1 | 1.9 | -0.4 | 24.9* | 20.3 | 8.1 | 23.7 | 4.2
O=C(NCC(c1ccco1)N1CCCCC1)c1cccnc1 (centres undefined) | x | -1.2 | 5.9 | 8.0 | 2.6 | x | x
Cc1nc2c(Br)cc(Br)cc2cc1O | 5.6 | -1.2 | 102.9* | 9.6 | -1.0 | 107.5* | -7.5
Cc1cc(NC(=O)CSc2nc(-c3cccs3)nc3ccccc23)no1 | x | i | 43.9* | 20.8 | 6.1 | 101.8* | -1.5
CC(=O)O[C@H]1C(=O)[C@]2(C)[C@H]([C@H](OC(=O)c3ccccc3)[C@]3(O)C[C@H](OC(=O)[C@H](O)[C@@H](NC(=O)c4ccccc4)c4ccccc4)C(C)=C1C3(C)C)[C@]1(OC(C)=O)CO[C@@H]1C[C@@H]2O | x | -0.8 | 27.9* | 1.4 | 1.4 | 24.8* | 3.8
COc1nc(-c2ccccc2)c2cc(Br)ccc2n1 | x | -0.6 | 35.8* | -0.8 | 5.0 | 71.0* | 3.8
CCN(CC)c1cc(C)c2cc(NC(=O)c3ccccc3F)ccc2n1 | 1.1 | 0.6 | -8.1 | 0.0 | 2.2 | x | x
COc1ccc(N2C(=O)/C(=C/N(C)C)NC2=S)cc1 | 4.8 | -0.3 | -18.2 | 17.7 | -3.8 | x | x
C=C1C(C)C2C(Cc3ccccc3)NC(=O)C23C(OC(C)=O)C=CC(C)(O)CC(C)CC=CC3C1O (centres undefined) | x | -1.0 | 39.9* | 3.2 | -1.5 | 32.0* | -0.1
COc1cccc2c1cc1c(=O)n(CC(=O)N3CCN(c4cccc(C)c4C)CC3)nc(C)n12 | x | 0.4 | 1.4 | 0.9 | 7.0 | x | x
COc1ccc(NC(C)=O)cc1S(=O)(=O)N1CC=C(c2ccccc2)CC1 | x | -0.3 | 3.1 | -1.3 | -1.9 | x | x
Brc1cc2[nH]cnc2c2ccccc12 | -0.2 | -5.6 | 60.8* | 3.8 | -2.5 | 78.8* | -8.2
COc1cc(OC)cc(C(=O)N[C@H](C(=O)Nc2nc(-c3cc(OC)ccc3OC)cs2)C(C)C)c1 | 1.9 | 1.0 | 25.7* | 2.8 | 1.8 | 30.1* | -8.3
